Screening results: PubChem BioAssay, National Center for Advancing Translational Sciences (NCATS)
Most compounds without a hit are left out; they make up all but 9% or so of the library.
PLK1 PBD block: qHTS for Inhibitors of PLK1-PDB (polo-like kinase 1 - polo-box domain): Primary Screen; Potency, µM, for the others: max response, negative = inhibition, actives largely listed as inhibitors; 360,000 tested, 2.8% active; Serine/threonine-protein kinase PLK1 (Homo sapiens), P53350; Plk1 PBD binding of FITC phosphopeptide, fluorescence polarization; note: series mostly up to about 57 µM; % is set by controls: 0 for no effect and ±100 for the full control effect; nearly all actives have a fitted effect of over 65% in size
HP1b chromo inh: HTS for Inhibitors of HP1-beta Chromodomain Interactions with Methylated Histone Tails; AlphaScreen HP1-beta / biotin-H3K9me3 peptide binding; Potency, µM (titrated, usually from 114 µM), without a hit: top-dose activity change, negative = inhibition, usual class: inhibitors; 390,000 tested, 0.56% active; note: nearly all actives have a fitted effect of over 70% in size
Target sequence (P83916 whole entry, looked up): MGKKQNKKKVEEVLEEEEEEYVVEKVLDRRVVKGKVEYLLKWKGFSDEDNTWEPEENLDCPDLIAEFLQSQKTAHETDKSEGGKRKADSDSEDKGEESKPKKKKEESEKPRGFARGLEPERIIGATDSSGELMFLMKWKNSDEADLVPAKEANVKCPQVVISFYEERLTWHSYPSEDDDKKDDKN
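AlphaScreen: HP1-beta (50 nM) preformed 30 min with biotin-H3(1-18)K9me3 peptide (50 nM) in PBS pH 7.4, 0.01% Tween-20. Compound added for 30 min at RT, then streptavidin donor/nickel chelate acceptor beads (10 ug/mL) for 30 min.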
12-LOX inh: Primary qHTS assay for inhibitors of human arachidonate 12S-lipoxygenase (ALOX12): Round 2 | purified 12hLO, xylenol orange hydroperoxide absorbance | Polyunsaturated fatty acid lipoxygenase ALOX12 (Homo sapiens), P18054 | Potency, µM (series often up to 108 µM), for inactives: at the top dose activity change, negative = inhibition, hits mostly inhibitors | 580,000 tested, 1.1% active; note: % is set by controls: 0 for no effect and ±100 for the full control effect
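Purified human 12hLO (150 nM final) in 25 mM Hepes, 0.01% Triton X-100, pH 7.0 was preincubated 15 min at room temperature with compound. Then 40 uM arachidonic acid was added, 30 min. Hydroperoxide was read by Fe-XO absorbance ratio 573/405 nm.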
JMJD2A Tudor inh: qHTS Assay for Inhibitors of JMJD2A-Tudor Domain; Potency, µM (top dose mostly 114 µM), inactives show at the top dose activity change, negative = inhibition, most hits filed as inhibitors; 390,000 tested, 4.4% active; Lysine-specific demethylase 4A (Homo sapiens), O75164; AlphaScreen JMJD2A-Tudor / H3K4me3 peptide binding; note: % is set by controls: 0 for no effect and ±100 for the full control effect; nearly all actives have a fitted effect of over 50% in size
G9a block: qHTS Assay for Inhibitors of Histone Lysine Methyltransferase G9a; Histone-lysine N-methyltransferase EHMT2 (Homo sapiens), Q96KQ7; G9a H3K9 monomethylation, AlphaScreen, 2 h; Potency, µM (titrated, usually from 102 µM), for the others: at the top dose activity, negative = inhibition, most hits filed as inhibitors; 350,000 tested, 8.8% active; AID 504332, 2011; note: % is set by controls: 0 for no effect and ±100 for the full control effect; nearly all actives have a fitted effect of over 75% in size
Target sequence (Q96KQ7 913-1193 limits assumed): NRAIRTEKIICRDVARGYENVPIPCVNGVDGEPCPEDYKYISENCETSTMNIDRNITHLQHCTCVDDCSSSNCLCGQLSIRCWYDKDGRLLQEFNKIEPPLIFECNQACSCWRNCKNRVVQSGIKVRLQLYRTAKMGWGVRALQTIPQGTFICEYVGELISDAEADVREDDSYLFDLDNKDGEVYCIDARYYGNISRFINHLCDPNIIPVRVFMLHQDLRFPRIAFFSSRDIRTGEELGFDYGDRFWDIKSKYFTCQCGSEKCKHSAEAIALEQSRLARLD
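Chemiluminescent proximity detection of H3K9 monomethylation, read after 10 min bead incubation in the dark. Reaction: 20 nM G9a, 500 nM biotin-H3K9 peptide, 20 uM SAM cofactor, 2 h, room temperature, following 15 min enzyme-compound preincubation.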
BAZ2B block: qHTS Assay for Inhibitors of BAZ2B | Bromodomain adjacent to zinc finger domain protein 2B (Homo sapiens), Q9UIF8 | AlphaScreen BAZ2B-H3K14Ac peptide displacement | Potency, µM (series often up to 114 µM), for the others: top-dose activity change, negative = inhibition, usual class: inhibitors | 360,000 tested, 4.4% active | AID 504333, 2011; note: % is set by controls: 0 for no effect and ±100 for the full control effect; nearly all actives have a fitted effect of over 60% in size
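Compounds, titrated to a top concentration of 110 uM, were incubated 30 min at room temperature with preformed BAZ2B/acetyl-K14 H3 peptide complex (50 nM each). Proximity signal was measured by AlphaScreen after 20 min with beads.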
An asterisk follows results filed as active; ? = inconclusive; . = not tested or not shown; ! = not confirmed by another sample; [ ] = dose if it differs, or a comment. Calls come from the whole dose curve; as a rule, active = well fitted curve in the direction sought with a large enough effect; inconclusive = small, poorly fitted or top-dose-only effect, or another doubt; inactive = no such curve, though single readings can be large; an effect the other way counts as inactive or inconclusive. Potency is the fitted concentration of half-maximal effect.

SMILES	PLK1 PBD block	HP1b chromo inh	12-LOX inh	JMJD2A Tudor inh	G9a block	BAZ2B block
CCOc1cccc(/C=N/NC(=O)c2cc(-c3cccn3C)n[nH]2)c1O	?	?	?	?	48%[0.501 µM]	50µM*
COc1ccccc1N1CCN(CC(O)COCCOc2ccc(Br)cc2)CC1 (configuration not stated)	3%	5%	0%	?	-10%[59 µM]	?
O=C(NCC(c1ccco1)N1CCN(c2ccc(F)cc2)CC1)c1ccco1 (configuration not stated)	-8%	-6%	9%	-24%	?	-31%
COc1cc(/C=C/C(=O)OCC(=O)NC2CCS(=O)(=O)C2)ccc1OC(F)F (configuration not stated)	-7%	6%	-1%	-16%	43%[12.7 µM]	0%
Cn1cc(Br)c(C(=O)NC(=S)Nc2ccc(S(N)(=O)=O)cc2)n1	?	-2%	?	-7%[11.4 µM]	45µM*	-14%
C1CCN=C(NC23CC4CC(CC(C4)C2)C3)CC1	.	.	.	.	-16%	0%
CN1CCN(c2ncnc3ccc(-c4ccc(C(=O)N(C)C)cc4)cc23)CC1	.	.	?	.	2%[0.501 µM]	.
O=C(NC1CCCC1)C(c1ccncc1)N(Cc1ccco1)C(=O)c1ccc(-c2ccccc2)[nH]1 (configuration not stated)	-22%	?	-26%	?	?	35µM*
C[C@@H](NC(=O)Nc1ccccc1)c1onc(-c2ccc(F)cc2)c1C(=O)O	.	.	63µM*	.	.	.
O=C(Nc1nnc(-c2ccco2)o1)c1cc(-c2ccccc2)nc2ccccc12	.	.	-14%[57.4 µM]	.	.	.
COC(=O)COc1ccc(NC(=O)Cn2nc(-c3ccccc3)c3ccccc3c2=O)cc1	27µM*	15%	-13%	?	-32%	1%
O=C(CN1CCOCC1)Nc1nc2ccc([N+](=O)[O-])cc2s1	-21%	30%	2%	10µM*	-46%	-27%
O=C(/C=C/Nc1ccc(F)c(Cl)c1)c1ccco1	-3%	12%	0%	-14%	-25%[12.7 µM]	6%
CCOc1cc(/C=N/NC(=O)c2cc(C3CC3)[nH]n2)ccc1O	-8%	-1%	-8%	50µM*	45µM*	-27%
COc1ccc(OC)c(N(CCN2C(=O)c3ccccc3C2=O)C(=O)CCl)c1	-5%	.	-18%	.	.	.
C=CCn1c(COc2cccc(C)c2C)nnc1SCC(=O)N1CCN(c2ccccc2)CC1	-12%	-11%	?	?	4µM*	?
CC1CC(C)CN(Cc2nc(N)nc(Nc3ccc4ccccc4c3)n2)C1 (configuration not stated)	-19%	-8%	23%	-15%[11.4 µM]	-6%[59 µM]	50µM*
CCOC(=O)C1(Cc2ccccc2C)CCCN(C(=O)CSC)C1 (configuration not stated)	-1%	50%	1%	-9%	.	.
Cc1ccc(-c2noc(CN(C)C(=O)c3ccc(Br)o3)n2)cc1	-4%	?	-1%	-3%	50µM*	?
O=C(NCC1CCCCN1)c1cc(OCC(F)(F)F)ccc1OCC(F)(F)F (configuration not stated)	-4%	39%	1.5µM*!	-2%	15%[59 µM]	4%
CC(=O)Nc1ccc(N/C=C/C(=O)c2ccc(C)cc2)cc1	-9%	47%	-5%	-7%	.	3%
COc1cccc(-c2nccc(NCc3cccs3)n2)c1	.	.	-42%	.	-2%[0.501 µM]	.
CC(C)Cc1nc(N2CCN(CC(=O)N3CCCCC3)CC2)c(C#N)c2c1CCC2	.	.	3%	.	.	.
Cc1ccc(NCc2n[nH]c(=S)n2-c2ccccc2)c(C)c1	-14%	1%	-27%	56µM*	4µM*	?
Cc1cc(C)nc(NS(=O)(=O)c2ccc(N=NN(C)C)cc2)n1	2%	31%	1%	-2%	.	8%
SMILES	PLK1 PBD block	HP1b chromo inh	12-LOX inh	JMJD2A Tudor inh	G9a block	BAZ2B block
CCCc1cc(=O)oc2c(C)c(OCC(=O)NCCCN(C)C)ccc12	.	.	17%	.	.	.
Cn1nc(C2CCCN(C(=O)C3CCCC3)C2)n(Cc2ccccc2)c1=O (configuration not stated)	.	.	14%	.	.	.
Cc1ccc(-c2csc(CC(N)=O)n2)cc1	-2%	30%	-2%	-18%	1%	-2%
Cc1cc(C)n(-c2nnc(C)c(=O)[nH]2)n1	2%	20%	-6%	1µM*	2µM*	7.1µM*
c1ccc(-c2cc(NCCN3CCCCC3)c3ccccc3n2)cc1	-13%	21%	?	-14%	40µM*	-21%
CCOC(=O)c1c(-c2ccccc2)csc1NC(=S)N(CC)CC	-3%	15%	-9%	18%	22µM*	4%
O=C(c1cc(C2CC2)nn1-c1ccccc1)N1CCN(S(=O)(=O)c2ccccc2F)CC1	5%	.	7%	.	.	.
O=C(O)c1cc(NCc2c(F)cccc2Cl)ccc1N1CCOCC1	-12%	9%	1%	-2%	13µM*	9%
Cc1csc(NC(=O)CN2C(=O)c3ccccc3S2(=O)=O)n1	-9%	19%	?	-14%	10%	-11%
S=C1NC2=C(CCCC2=C2SCCS2)C(c2ccccc2)N1 (configuration not stated)	?	-16%	?	?	10µM*	?
C/C(CCN1CCc2nc(-c3ccccc3)c(-c3ccccc3)cc2C1)=N\O[C@H](C)c1cn([C@H](CO)Cc2ccccc2)nn1	.	.	.	.	50µM*	-34%
CC1=C(C(=O)OC(C)C)C(c2cccs2)N2C(=O)C(C)SC2=N1 (configuration not stated)	-8%	15%	-14%	79µM*	2%	2%
CS(=O)(=O)Nc1ccc(C2(C(=O)NCc3ccccc3F)CCCCC2)cc1	.	.	28%	.	.	.
CC(C)C(=O)N(Cc1cc(=O)[nH]c2ccccc12)c1ccccc1	0%	15%	-19%	-14%	?	-14%
O=C(CN1C(=O)S/C(=C\c2ccc(-c3cc(C(=O)O)ccc3Cl)o2)C1=O)Nc1ccc2c(c1)OCO2	.	.	?	.	?	8.9µM*
N=c1c[n+](N2CCOCC2)[n-]o1	?	2%	-16%	56µM*	8.9µM*!	50µM*
Cc1cc(=S)c2cccc(C)c2[nH]1	?	-16%	-15%	-20%	56µM*	-30%
C#CCN1C(=O)S/C(=C/c2cc(C)n(CC)c2C)C1=O	-7%	29%	-25%	-23%	-2%	18%
